Experimental data: PubChem BioAssay (NCI)
Where “and” joins values, the source holds several entries; their conditions need not be identical. Equal values may be shown once. Compounds without any hit were thinned out: in the full panel of roughly 83,000, 20% have a hit.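 A percent growth of 40 corresponds to 60% growth inhibition; 0 means no net growth; -100 means all cells died. Active threshold: below 10.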

Experiments:
Experiment in all cases: NCI-60 one-dose screen, 48 h (100 = growth as untreated, 0 = no growth, -100 = all killed)
Conditions in all cases: 10 µM unless noted
SR leukemia = test system: SR leukemia
RPMI-8226 leukemia = test system: RPMI-8226 leukemia
OVCAR-8 ovarian = test system: OVCAR-8 ovarian
OVCAR-5 ovarian = test system: OVCAR-5 ovarian
OVCAR-4 ovarian = test system: OVCAR-4 ovarian
SK-OV-3 ovarian = test system: SK-OV-3 ovarian
IGROV1 ovarian = test system: IGROV1 ovarian
OVCAR-3 ovarian = test system: OVCAR-3 ovarian
HS 578T breast = test system: HS 578T breast
NCI/ADR-RES ovarian = test system: NCI/ADR-RES ovarian
T-47D breast = test system: T-47D breast
BT-549 breast = test system: BT-549 breast
MDA-MB-435 melanoma = test system: MDA-MB-435 melanoma
SW-620 colon = test system: SW-620 colon
MCF7 breast = test system: MCF7 breast
HCT-116 colon = test system: HCT-116 colon
HCC-2998 colon = test system: HCC-2998 colon
KM12 colon = test system: KM12 colon

Measured: growth

COc1cc(NCCCCCNC(C)C)c2ncccc2c1
inactive: SR leukemia 82.8% and 133% | RPMI-8226 leukemia 107% and 98.1% | OVCAR-8 ovarian 104% and 89.6% | OVCAR-5 ovarian 95.2% and 86.9% | OVCAR-4 ovarian 44.4% and 45.7% | SK-OV-3 ovarian 84.3% | IGROV1 ovarian 90.3% and 60.4% | OVCAR-3 ovarian 92% | HS 578T breast 83.5% | NCI/ADR-RES ovarian 91.5% and 93.7% | T-47D breast 82.3% | BT-549 breast 89.1% | MDA-MB-435 melanoma 97.8% and 106% | SW-620 colon 87.2% and 106% | MCF7 breast 85.3% and 86.4% | HCT-116 colon 96.9% and 90.3% | HCC-2998 colon 102% and 90.2% | KM12 colon 91.4%

COC(=O)c1nc(N)nc(C(=O)OC)c1C(=O)c1cccc2ccccc12
inactive: SR leukemia 105% | RPMI-8226 leukemia 109% | OVCAR-8 ovarian 117% | OVCAR-5 ovarian 103% | OVCAR-4 ovarian 108% | SK-OV-3 ovarian 121% | IGROV1 ovarian 117% | OVCAR-3 ovarian 132% | HS 578T breast 108% | NCI/ADR-RES ovarian 103% | T-47D breast 109% | BT-549 breast 133% | MDA-MB-435 melanoma 108% | SW-620 colon 118% | MCF7 breast 94.5% | HCT-116 colon 111% | HCC-2998 colon 106% | KM12 colon 110%

COc1ccc(CCn2cnn3c(=O)c4ccccc4nc3c2=O)cc1OC
inactive: SR leukemia 99.4% and 90.8% | RPMI-8226 leukemia 95.7% and 92.2% | OVCAR-8 ovarian 104% and 110% | OVCAR-5 ovarian 99.8% and 121% | OVCAR-4 ovarian 97.3% and 112% | SK-OV-3 ovarian 112% and 108% | IGROV1 ovarian 115% | OVCAR-3 ovarian 103% and 115% | HS 578T breast 98.3% and 115% | NCI/ADR-RES ovarian 101% and 107% | T-47D breast 113% and 103% | BT-549 breast 91.4% and 114% | MDA-MB-435 melanoma 103% and 119% | SW-620 colon 101% and 112% | MCF7 breast 106% and 100% | HCT-116 colon 99.4% and 107% | HCC-2998 colon 104% and 111% | KM12 colon 94.4% and 103%

CCc1ccc(OC(=O)CCl)cc1
inactive: SR leukemia 101% | RPMI-8226 leukemia 111% | OVCAR-8 ovarian 101% | OVCAR-5 ovarian 107% | OVCAR-4 ovarian 95.6% | SK-OV-3 ovarian 112% | IGROV1 ovarian 108% | OVCAR-3 ovarian 104% | HS 578T breast 110% | NCI/ADR-RES ovarian 103% | T-47D breast 100% | BT-549 breast 109% | MDA-MB-435 melanoma 100% | SW-620 colon 109% | MCF7 breast 103% | HCT-116 colon 102% | HCC-2998 colon 104% | KM12 colon 95%

Cc1ccc(S(=O)(=O)n2ccnc2)cc1
inactive: SR leukemia 140% | RPMI-8226 leukemia 100% | OVCAR-8 ovarian 100% | OVCAR-5 ovarian 102% | OVCAR-4 ovarian 102% | SK-OV-3 ovarian 123% | IGROV1 ovarian 75.5% | OVCAR-3 ovarian 101% | HS 578T breast 111% | NCI/ADR-RES ovarian 101% | T-47D breast 96.8% | BT-549 breast 122% | MDA-MB-435 melanoma 108% | SW-620 colon 109% | MCF7 breast 99% | HCT-116 colon 98% | HCC-2998 colon 102% | KM12 colon 95.8%

O=C(c1ccccc1)C1(Br)CCCCC1
inactive: SR leukemia 149% | RPMI-8226 leukemia 98.9% | OVCAR-8 ovarian 103% | OVCAR-5 ovarian 97% | OVCAR-4 ovarian 105% | SK-OV-3 ovarian 108% | IGROV1 ovarian 97.2% | OVCAR-3 ovarian 112% | HS 578T breast 97.3% | NCI/ADR-RES ovarian 91.5% | T-47D breast 94.7% | BT-549 breast 105% | MDA-MB-435 melanoma 105% | SW-620 colon 105% | MCF7 breast 96% | HCT-116 colon 104% | HCC-2998 colon 101% | KM12 colon 104%

CCC(C)NC(=O)c1ccccc1C (stereo unspecified)
inactive: SR leukemia 111% | RPMI-8226 leukemia 105% | OVCAR-8 ovarian 102% | OVCAR-5 ovarian 79.6% | OVCAR-4 ovarian 109% | SK-OV-3 ovarian 97.5% | IGROV1 ovarian 94.1% | OVCAR-3 ovarian 110% | HS 578T breast 96.8% | NCI/ADR-RES ovarian 92.7% | T-47D breast 94.3% | BT-549 breast 99.4% | MDA-MB-435 melanoma 103% | SW-620 colon 92.4% | MCF7 breast 90.7% | HCT-116 colon 98.3% | HCC-2998 colon 96.7% | KM12 colon 101%
